Data published in the supplement of paper PMC6555819.

Key:
Assay in all cases: PBM binding z-score (relative to random genomic background probes); higher = stronger binding; sequences stand for … in GC…GCGATTGACAGCGTAGAATGAAGG
[1] = test system: FXR:RXRa (NR concentration 270 nM, RXRa partner concentration 90 nM)
In short: (§1)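 Ligand-free nuclear receptor dimers were applied to custom Agilent 4×180K protein-binding microarrays whose double-stranded probes carried direct-repeat seeds, single-nucleotide variants, half-site ablations and random human genomic background sequences in 34-nt variable regions. Incubation lasted 1 h. Binding z-scores were computed against the random background probes from regression-normalized fluorescence.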

[2] = test system: LXRa:RXRa (NR concentration 270 nM, RXRa partner concentration 90 nM)
In short: as §1

[3] = test system: LXRa homodimer (NR concentration 270 nM)
In short: as §1

[4] = test system: LXRb:RXRa (NR concentration 270 nM, RXRa partner concentration 90 nM)
In short: as §1

[5] = test system: LXRb homodimer (NR concentration 270 nM)
In short: as §1

[6] = test system: PPARa:RXRa (NR concentration 270 nM, RXRa partner concentration 90 nM)
In short: as §1

[7] = test system: PPARg:RXRa (NR concentration 180 nM, RXRa partner concentration 90 nM)
In short: as §1

[8] = test system: PPARg:RXRa 270nM:90nM, anti-RXR (NR concentration 270 nM, RXRa partner concentration 90 nM)
In short: as §1

[9] = test system: PPARg:RXRa 30nM:10nM, anti-RXR (NR concentration 30 nM, RXRa partner concentration 10 nM)
In short: as §1

[10] = test system: PPARg:RXRa 90nM:30nM, anti-RXR (NR concentration 90 nM, RXRa partner concentration 30 nM)
In short: as §1

| Sequence | PBM binding z-score [1] | PBM binding z-score [2] | PBM binding z-score [3] | PBM binding z-score [4] | PBM binding z-score [5] | PBM binding z-score [6] | PBM binding z-score [7] | PBM binding z-score [8] | PBM binding z-score [9] | PBM binding z-score [10] |
| --- | --- | --- | --- | --- | --- | --- | --- | --- | --- | --- |
| TCATATAGGTAAATGCTAGGTGGAAGTCCGATCT | 0.532 | 0.496 | 0.0241 | 0.66 | -0.216 | 0.983 | 0.493 | 2.41 | 3.84 | 2.88 |
| AATACAGGGTCACTAGGCCAGTGTAGGTACGAAT | 5.94 | 5.39 | 1.08 | 3.91 | 0.765 | 5.69 | 7.83 | 6.59 | 3.05 | 5.85 |
| TCGAGTAGGTTACCAAGGGGGCATTCAGCTTTCT | 1.44 | 4.34 | 0.768 | 4.55 | 6.02 | 2.95 | 1.48 | 3.04 | 2.18 | 2.74 |
| ACTAGCAGGCCAAATTTGGGTCACTCAAACAAAG | 0.491 | 0.315 | -0.377 | 0.947 | -0.562 | 2.99 | 1.62 | 1.84 | 0.0732 | 1.04 |
| AGAACGAGGGCAATGAGTTGATAGCGCGGGTGGC | 0.136 | 0.127 | -0.734 | -0.343 | -0.754 | 1.25 | 0.897 | 0.618 | -0.31 | 0.0829 |
| CAAACTAGGACACCGGAAGGTCAAAGTCCGCATG | 3.19 | 3.23 | 3.38 | 3.19 | 0.695 | 4.46 | 4.72 | 4.54 | 1.9 | 3.7 |
| GCTTGCAGATCAAGGTTAAGAAAGACTAAGCTAA | -0.109 | 0.424 | -0.386 | 0.358 | -0.936 | 1.25 | 0.0724 | 0.872 | 0.0105 | 0.351 |
| CCTACTGGGCCAAGAAAGGTCATTGATTCAGTGA | 3.31 | 4.19 | 4.12 | 3.8 | -0.225 | 4.33 | 2.63 | 3.17 | 0.919 | 2.35 |
| AGAATGAGGTTGAGATCAGGGAAACAGAATACAT | 0.277 | 0.207 | -0.104 | 0.224 | -0.585 | 0.66 | 0.524 | 0.227 | 0.329 | 0.246 |
| TCTAGCAGGCCAGAGGGTCACTCTAGAGGTACGG | 0.795 | 0.863 | -0.632 | 1.02 | -1.09 | 2.13 | 1.45 | 2.77 | 2.29 | 2.45 |
| GGAACGAGGGCATTCGTGTTGATAGCATGGCGAT | 0.778 | 0.372 | -0.449 | 0.152 | -0.674 | 1.39 | 0.763 | 0.768 | -0.395 | 0.413 |
| GCTCAGAGGACAAGGTCAGAGCTTTGTCCGTAGA | 1.98 | 1.73 | -0.421 | 1.27 | -0.977 | 2.37 | 0.282 | 0.936 | -0.588 | 0.0916 |
| TCTATTAGTTGTAGGGCAACCGACGAGTCCGTTT | 0.532 | 0.422 | 0.481 | 0.268 | 0.355 | 1.1 | 0.164 | 1.78 | 3.28 | 2.49 |
| GCAGACAGTTGAAACGCAGGTAACTCAGGGTGGC | -0.0356 | -0.382 | -0.506 | -0.476 | -0.589 | -0.162 | 0.287 | -0.573 | -0.78 | -0.65 |
| ACTTACGGGTCATCGAGGTTATAGCACGCGTATA | 6.76 | 4.95 | 0.924 | 4.29 | 0.569 | 5.8 | 5.44 | 5.54 | 2.13 | 4.43 |
| CCGAATAGGTTATGGGGCATTCAGGCAACGGTGA | 0.575 | 0.686 | -0.0267 | 1.02 | -0.297 | 2.16 | 1.97 | 3.14 | 0.896 | 2.04 |
| CGAACTAGGTCAGAACAGCACAGTGAAGGATGAT | 0.904 | 0.613 | -0.229 | 0.425 | -0.2 | 3.25 | 5.34 | 4.59 | 1.73 | 3.54 |
| CCGACTGGGGCATAGGGTTACCATAAGCCAGCCC | 0.216 | 1.62 | -0.605 | 0.389 | -0.905 | 2.07 | 3.45 | 4.29 | 2.36 | 4 |
| CCTTACGGGTCATTCCAGGTTATAGCATCGGAGT | 6.28 | 7.32 | 2.01 | 4.7 | 0.548 | 4.94 | 3.32 | 4.21 | 1.14 | 2.4 |
| TAGCCTAGGTAAGATCGGGCCAGTATACGCTATA | -0.504 | -0.787 | -0.612 | -0.831 | -1.39 | -0.58 | 0.0812 | -0.494 | -0.743 | -0.292 |
| GCTAGTTGGTTAGTAAAAGGTCACACACCGGTCG | 2.97 | 4.33 | 4.85 | 4.1 | 1.08 | 4.6 | 2.08 | 3.55 | 1.87 | 3.47 |
| CCAACTAGGTCATCCAGGACAGTGAATACATTGA | 3.96 | 2.83 | 1.3 | 2.48 | 0.7 | 4.41 | 6.66 | 5.59 | 2.96 | 4.83 |
| ACTAGCAGGCCAAGGGTCACTCACGATTAGTCCG | 2.5 | 2.67 | 0.186 | 2.74 | -0.177 | 4.69 | 7.31 | 6.69 | 5.72 | 6.89 |
